Each compound was assayed on Pseudomonas aeruginosa PA14 dppBCDF deletion mutant (assay: respiration area under curve with compound as sole nitrogen source, 24 h (OmniLog AUC (arbitrary units)); higher = more respiration / better utilisation as nitrogen source, active = 2000 or more). Details: plate: PM8.
Description: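 Biolog Phenotype MicroArray plates PM6-PM8: each di/tripeptide is the sole nitrogen source. Tetrazolium reduction was read in the OmniLog every 15 min for 24 h at 37°C and summarised as area under the respiration curve (arbitrary units). Values below 2000 count as no respiration. Strain is the dipeptide ABC transporter deletion mutant.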

Compound | respiration area under curve
N[C@@H](Cc1ccc(O)cc1)C(=O)NCC(=O)NCC(=O)O | 4900 (active)

— the supplement of paper PMC4206461
